# Source: the supplement of paper PMC6124720
# Values without a mark were called inactive.
# Tested on: Pseudogymnoascus destructans 20631-21
# Assay: growth activity index (DuctApe, 0 = no growth, 9 = maximal growth) (index 0-9); higher = more fungal growth (less inhibition), active = 0 or less; extreme values may be limits of the assay
# Conditions: temperature: 13 °C, YPD
# [1] = concentration level (1-4, increasing; Biolog proprietary): 1
# [2] = concentration level (1-4, increasing; Biolog proprietary): 2
# [3] = concentration level (1-4, increasing; Biolog proprietary): 3
# [4] = concentration level (1-4, increasing; Biolog proprietary): 4
# 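Further: biolog Phenotype Microarray plates PM21–25, OD595 followed daily over 11 days, growth curves converted to index, mean of two independent experiments.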
Structure (SMILES),growth activity index [1],growth activity index [2],growth activity index [3],growth activity index [4]
c1ccc(-c2nn(-c3ccccc3)[n+](-c3cccc4ccccc34)n2)cc1 [Tetrazolium violet] (Biolog plate: PM25),4.33,3,0 (active),2
C[C@H]1c2cccc(O)c2C(=O)C2=C(O)[C@]3(O)C(=O)C(C(N)=O)=C(O)[C@@H](N(C)C)[C@@H]3[C@@H](O)[C@@H]21 [Doxycycline] (Biolog plate: PM23),4.67,5,5.33,6
COc1cc(/C=C/C(=O)O)ccc1O [Ferulic acid] (Biolog plate: PM25),1,0 (active),0 (active),1
N[C@H](CO)C(=O)O [D-Serine] (Biolog plate: PM22),5,4.67,4,4
OCC1OC(O)CC(O)C1O [2-Deoxy-D-glucose] (Biolog plate: PM23),4.67,5,5,4.33
NC[C@@H]1O[C@H](O[C@H]2[C@@H](O)[C@H](O[C@@H]3[C@@H](O)[C@H](N)C[C@H](N)[C@H]3O[C@H]3O[C@H](CO)[C@@H](O)[C@H](O)[C@H]3N)O[C@@H]2CO)[C@H](N)[C@@H](O)[C@@H]1O [Paromomycin] (Biolog plate: PM22),1,1,0.667,0 (active)
NC[C@@H]1O[C@H](O[C@H]2[C@@H](O)[C@H](O[C@@H]3[C@@H](O)[C@H](N)C[C@H](N)[C@H]3O[C@H]3O[C@H](CN)[C@@H](O)[C@H](O)[C@H]3N)O[C@@H]2CO)[C@H](N)[C@@H](O)[C@@H]1O [Neomycin] (Biolog plate: PM21),5.25,5,2.5,1.25
O=S(O)(O)=S [Sodium Thiosulfate] (Biolog plate: PM23),5,4.33,1.67,0 (active)
O=[Si](O)O [Sodium metasilicate] (Biolog plate: PM24),4.33,2.67,2.67,3.33
O=C(O)CC(O)C(=O)O (configuration not stated) [Malic acid] (Biolog plate: PM25),4,5,2.67,1.33
CO/N=C(\C(=O)N[C@@H]1C(=O)N2C(C(=O)O)=C(CSc3nc(=O)c(O)nn3C)CS[C@H]12)c1csc(N)n1 [Ceftriaxone] (Biolog plate: PM22),2,0 (active),0 (active),0 (active)
Cn1c(=O)c2c(ncn2C)n(C)c1=O [Caffeine] (Biolog plate: PM22),5,4,0 (active),0 (active)
CC(=O)OCC1=C(C(=O)O)N2C(=O)[C@@H](NC(=O)Cc3cccs3)[C@H]2SC1 [Cephalotin] (Biolog plate: PM22),5.67,5,5,1
O=c1[nH]cc(F)c(=O)[nH]1 [5-Fluorouracil] (Biolog plate: PM25),4.67,5,5.33,6
CC(CN1c2ccccc2Sc2ccccc21)N(C)C (configuration not stated) [Promethazine] (Biolog plate: PM21),4.75,0 (active),1,6
CC(C)Cc1ccc(C(C)C(=O)O)cc1 (configuration not stated) [Ibuprofen] (Biolog plate: PM25),4.33,4.67,4,5
O=S(=O)([O-])[O-].[Cu+2] [Copper (II) sulfate] (Biolog plate: PM21),6,6,6,6
O=C(O)/C=C/C(=O)O [Fumaric acid] (Biolog plate: PM25),4.33,4,4,4
N.N.O=S(=O)(O)O [Ammonium Sulfate] (Biolog plate: PM23),4.33,5.33,4,2.67
[Cl][Co][Cl] [Cobalt (II) chloride] (Biolog plate: PM23),3.33,4,4.33,1
O=C([O-])CC(O)(CC(=O)[O-])C(=O)[O-].[Na+].[Na+].[Na+] [Citric acid Trisodium Salt] (Biolog plate: PM25),4,4.67,4,5.67
CCCCCCCC(=O)[O-].[Na+] [Sodium Caprylate] (Biolog plate: PM23),1,3.33,4,4

Structure (SMILES),growth activity index [1],growth activity index [2],growth activity index [3],growth activity index [4]
O=C(O)CN(CCN(CC(=O)O)CC(=O)O)CC(=O)O (Biolog plate: PM21),5,5,5,5
NC(N)=O [Urea hydrogen peroxide] (Biolog plate: PM22),4.67,4,4.67,4.33
Clc1ccc(COC(Cn2ccnc2)c2ccc(Cl)cc2Cl)c(Cl)c1 (configuration not stated) [Miconazole Nitrate] (Biolog plate: PM24),4.67,0.333,0.333,0 (active)
O=C(O)/C=C/c1ccccc1 [Cinnamic acid] (Biolog plate: PM25),5,4.67,5,5
O.O=S(=O)([O-])[O-].O=S(=O)([O-])[O-].O=S(=O)([O-])[O-].[Al+3].[Al+3] [Aluminum sulfate] (Biolog plate: PM24),2,4,6,7
[Cl-].[Cl-].[Zn+2] [Zinc chloride] (Biolog plate: PM21),5.75,6.75,7,6.25
CSc1ccc2c(c1)N(CCC1CCCCN1C)c1ccccc1S2 (configuration not stated) [Thioridazine] (Biolog plate: PM24),3.33,1.33,0 (active),1.33
[Cl-].[Li+] [Lithium chloride] (Biolog plate: PM22),0 (active),0 (active),0 (active),0 (active)
O=C(O)CN(CCOCCOCCN(CC(=O)O)CC(=O)O)CC(=O)O (Biolog plate: PM24),4.33,4.33,4,4
CN(C)[C@@H]1C(O)=C(C(N)=O)C(=O)[C@@]2(O)C(O)=C3C(=O)c4c(O)ccc(Cl)c4[C@@](C)(O)[C@H]3C[C@@H]12 [Chlortetracycline] (Biolog plate: PM24),5.67,4.33,6,7
O=C(O)C(O)C(O)C(=O)O (configuration not stated) [Tartaric acid] (Biolog plate: PM25),3.33,2,4.33,1.33
NCCSCC(N)C(=O)O (configuration not stated) [Thialysine] (Biolog plate: PM24),4,4,4.67,5
[Cl][Cu][Cl] [Cupric chloride] (Biolog plate: PM23),4.33,5.33,6,6
NC[C@H]1O[C@H](O[C@H]2[C@H](O)[C@@H](O[C@H]3O[C@H](CO)[C@@H](O)[C@H](N)[C@H]3O)[C@H](N)C[C@@H]2N)[C@H](N)C[C@@H]1O [Tobramycin] (Biolog plate: PM25),5,5,5,1
CN(C)CCCN1c2ccccc2Sc2ccc(Cl)cc21 [Chlorpromazine] (Biolog plate: PM23),5,0 (active),0 (active),2
Nc1c2ccccc2nc2ccccc12 [9-Aminoacridine] (Biolog plate: PM24),5,5.33,7,9
O=c1[nH]c(=O)n([C@H]2C[C@H](O)[C@@H](CO)O2)cc1F [Fluorodeoxyuridine] (Biolog plate: PM25),4.67,3.67,4.33,3
NCC(=O)NO [Glycine hydroxamate] (Biolog plate: PM22),5,3.67,2,0 (active)
"c1ccc(-c2ccccn2)nc1 [2,2`-Dipyridyl] (Biolog plate: PM21)",5,5,5.25,5.25
NC[C@H]1O[C@H](O[C@H]2[C@H](O)[C@@H](O[C@H]3O[C@H](CO)[C@@H](O)[C@H](N)[C@H]3O)[C@H](N)C[C@@H]2N)[C@H](O)[C@@H](O)[C@@H]1O [Kanamycin] (Biolog plate: PM25),5,5,5,4.33
CCCCCCCCCCCC[N+](C)(C)CCOc1ccccc1 [Domiphen bromide] (Biolog plate: PM21),4,2,0 (active),0 (active)
